TEAD-YAP inh: TEAD-YAP interaction inhibition; HEK-TIYL cells, TEAD-Gal4/YAP UAS-luciferase luminescence; inhibition, % at 9.12 µM; actives 1.4% (n = 640,000); AID 1259422; in the data active means inhibition above about 32%;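 further: 0% = median of test compound wells and 100% = reference inhibitor wells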
FBW7 activator: human FBW7 E3 ligase activation, primary screen; Q969H0; AlphaScreen FBW7–phospho-cyclin E peptide binding, activator screen; normalized activity (activation), % at 26.1 µM; actives 0.13% (n = 650,000); AID 1259310; in the data active means normalized activity above about 1.9%;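 further: purified mutant Fbw7 with reduced substrate affinity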
GPR151 ag: activators of human GPR151 | Q8TDV0 | PathHunter beta-arrestin GPR151 cells, luminescence | activation, % at 11.2 µM | actives 1% (n = 650,000) | AID 1508602; in the data active means activation above about 4.9%;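 further: 0% = median of compound wells and 100% = cells with positive control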
MITF primary: blocks human microphthalmia-associated transcription factor. inhibition, % at 2.6 µM. actives 0.91% (n = 650,000). O75030. AlphaScreen MITF homodimerization, bead proximity signal; in the data active means inhibition above about 50%;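 further: 0% = vehicle wells with protein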
Target sequence (O75030 whole entry, looked up): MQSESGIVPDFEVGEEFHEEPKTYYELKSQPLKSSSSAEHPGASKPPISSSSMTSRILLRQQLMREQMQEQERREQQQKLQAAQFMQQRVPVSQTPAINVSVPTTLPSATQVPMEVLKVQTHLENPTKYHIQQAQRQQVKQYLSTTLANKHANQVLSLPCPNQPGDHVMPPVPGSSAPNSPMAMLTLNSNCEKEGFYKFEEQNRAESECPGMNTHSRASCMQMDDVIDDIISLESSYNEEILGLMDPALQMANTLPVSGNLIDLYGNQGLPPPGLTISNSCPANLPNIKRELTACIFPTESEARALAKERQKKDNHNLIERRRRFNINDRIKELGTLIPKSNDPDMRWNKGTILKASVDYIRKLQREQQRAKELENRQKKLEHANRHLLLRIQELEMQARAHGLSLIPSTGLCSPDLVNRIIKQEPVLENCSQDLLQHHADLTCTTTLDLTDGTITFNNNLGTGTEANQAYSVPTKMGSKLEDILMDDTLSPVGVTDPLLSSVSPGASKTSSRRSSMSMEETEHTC
GPR151 conf act: human GPR151 activation, confirmation screen | activation, % at 11.2 µM | AID 1508609 | GPR151 PathHunter beta-arrestin cells, luminescence, 90 min; % of EA-reagent control over plate median | shares compounds with GPR151 ag | 6,700 tested, under 10 active;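 active means mean percent activation across replicates above the confirmation screen cutoff of 4.91%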
GPR119 counter: counter-screen for GPR151 activators: effect on human GPR119; activation, % at 11.2 µM; GPR119 PathHunter beta-arrestin cells, luminescence, 90 min; 0 = compound-well median, 100 = enzyme-acceptor control; shares compounds with GPR151 ag; actives 0.3% (n = 6,700);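 active means mean percent activation in the counterscreen above 29.09%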;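 further: counterscreen on off-target GPR119 to flag nonselective hits from the GPR151 activator screen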
The depositor's hits bear a star; . = no result shown. Most compounds without a hit are left out; they make up all but 3.5% or so of the library.

SMILES	TEAD-YAP inh	FBW7 activator	GPR151 ag	MITF primary	GPR151 conf act	GPR119 counter
Cn1c(SCC(=O)Nc2ccc(C(=O)O)cc2)nnc1-c1ccncc1	6	0	3	4	.	.
COCc1cc(C)nc(SCC(=O)O)c1C#N	6	0	5.9*	1	0	-10
COc1ccc(-c2cc(C(F)(F)F)n3ncc(C(=O)Nc4ccc(Cl)cc4Cl)c3n2)cc1OC	-3	0	5.4*	15	-1	-17
CN(CC(=O)N1CCC(Cc2ccccc2)CC1)S(=O)(=O)c1ccc2ccccc2c1	-10	0	5.7*	5	0	-3
CCOP(=O)(/C(C#N)=C(\O)c1ccc(Cl)cc1)c1ccccc1 (stereo unspecified)	15	0	0	2	.	.
c1ccc(Nc2nc(-c3ccc(N4CCOCC4)nc3)nc3c2ncn3-c2ccsc2)cc1	10	0	-1	15	.	.
CCC(C)NC(=O)C1CCCN(S(=O)(=O)N2CCOCC2)C1 (stereo unspecified)	-1	0	8.8*	6	0	0
COc1cccc(C(c2nnnn2C(C)C)N2CCN(c3ccccc3)CC2)c1OC (stereo unspecified)	0	0	5.4*	3	1	2
CCSc1ccccc1C(=O)NC(C)c1ccccc1 (stereo unspecified)	-5	0	5.5*	2	0	3
O=C(Cn1c(=O)[nH]c2ccsc2c1=O)NC1CCCCC1	-5	1	5.3*	7	0	2
N#Cc1ccc(/C=N/NC(=O)CCc2ccccc2)cc1	7	0	6.0*	5	0	7
Cc1cc(NC(=O)CN(C2=NC3CS(=O)(=O)CC3S2)c2ccc(F)cc2)n[nH]1 (stereo unspecified)	7	-1	-1	-2	.	.
Cc1ccccc1-c1cn[nH]c1C1CCCN(C(=O)c2ccc(-n3ccnc3)cc2)C1 (stereo unspecified)	1	0	-2	15	.	.
CC(C)CC(=O)NCC1Cc2c(F)ccc(-c3ccncc3)c2O1 (stereo unspecified)	1	0	-1	6	.	.
N#CC(C#N)c1nc2ccccc2nc1N1CCOCC1	10	0	0	1	.	.
CN(C(=O)c1coc(=O)c2ccccc12)c1cccc(Cl)c1	11	0	1	4	.	.
Nc1cc(Cl)ccc1C(=O)OCC(=O)N1CCCCC1	-51	0	1	-12	.	.
CCC(Sc1c[nH]c2ccccc12)C(=O)O (stereo unspecified)	-5	0	5.5*	-2	0	0
CC(C)NC(=O)c1cnc2scc(-c3ccccc3)n2c1=O	2	0	8.5*	3	2	3
COc1cc(C)ccc1OCCCN1CC(C)OC(C)C1 (stereo unspecified)	-11	0	0	45	.	.
Cc1ccc(NC(=O)CCCCCN2C(=O)c3ccccc3C2=O)cc1	11	1	1	5	.	.
CCCC(=O)NCCc1ccc(F)cc1	-11	0	19*	-6	1	7
C/C(CC(=O)Nc1ccc2c(c1)OCCO2)=N\NC(=O)C(c1ccccc1)c1ccccc1	6	0	5.1*	11	0	-5
CCC(=O)OCCN1C(=O)c2cccc3c(N4CCOCC4)ccc(c23)C1=O	-3	0	-1	-12	.	.
Cc1ccc(-c2nnn(CC(=O)c3ccc4c(c3)OCCO4)n2)cc1	-4	0	-1	-11	.	.
O=C(NCc1cccc(C(F)(F)F)c1)c1ccc2nc(Nc3ccc(-n4ccnc4)cc3)sc2c1	11	0	0	-1	.	.
Cc1cc(NS(=O)(=O)c2ccc(NC(=S)Nc3ccccc3)cc2)no1	-3	0	1	-6	.	.
CC(C(=O)NCc1ccco1)N1CCN(C)CC1 (stereo unspecified)	6	0	2	-3	.	.
COC(=O)c1ccccc1NC(=O)CN1C(=O)c2ccc([N+](=O)[O-])cc2C1=O	2	0	-1	8	.	.
